Measured values: the supplement of paper PMC12636033
± gives the standard deviation of the averaged measurements. Over roughly 33,000 sequences, “E-score (rank enrichment, -0.5 to 0.5)” has its median near -0.0075; the highest 2% begin near 0.23. The list comes from a sample in which the highest values are over-represented; it also holds similar and randomly drawn sequences.

tested on: WT Max(13-93) synthetic (M65Nle); assay: PBM 8-mer E-score (E-score (rank enrichment, -0.5 to 0.5)); higher = stronger preferential binding
Method: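 Protein binding microarray (universal PBM chip covering all 10-mers in fixed probe flanks) with chemically synthesized human Max(13-93) bHLH-LZ analogs (not full-length Max) bearing noncanonical residues (hArg, Tha, Aib, Nle at 65) and aromatic Cys staples. Read-out per 8-mer (and its reverse complement): E-score (rank-based enrichment, -0.5 to 0.5) and Z-score of median probe intensity.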

| Sequence | PBM 8-mer E-score |
| --- | --- |
| AACAATTC | 0.146 ± 0.012 |
| CGCGTGCC | 0.124 ± 0.062 |
| CACACGCC | 0.0838 ± 0.085 |
| CATAGGTA | 0.00152 ± 0.065 |
| AAAGAAAC | 0.0488 ± 0.013 |
| CACATGGC | 0.343 ± 0.039 |
| AAAAAGGC | 0.109 ± 0.096 |
| CCAATGGC | -0.126 ± 0.23 |
| AAACATAA | 0.244 ± 0.059 |
| CGCGTGTA | 0.29 ± 0.052 |
| AACACCGG | -0.157 ± 0.029 |
| GGAGGGTA | 0.0987 ± 0.018 |
| GTTTGAAA | 0.277 ± 0.019 |
| ATAGTCTC | 0.0149 ± 0.021 |
| TCATTGCA | 0.0909 ± 0.036 |
| CGTTGCCA | 0.0775 ± 0.02 |
| AAAGAGAT | -0.0586 ± 0.1 |
| ACGTGTAA | 0.35 ± 0.019 |
| GACGAATA | 0.17 ± 0.011 |
| CGTGTATC | 0.149 ± 0.028 |
| CTGTAACA | 0.044 ± 0.048 |
| AGGTGGCG | 0.13 ± 0.021 |
| CAGATATA | 0.108 ± 0.023 |
| CGGAAAGC | -0.0958 ± 0.16 |
| ATCATAAA | 0.142 ± 0.15 |

| Sequence | PBM 8-mer E-score |
| --- | --- |
| GTCTAGGA | -0.0888 ± 0.0088 |
| AAAATTTT | 0.273 ± 0.034 |
| AGGGAGCC | -0.227 ± 0.056 |
| CGCACCCA | 0.0267 ± 0.1 |
| GCAGAAGC | -0.118 ± 0.075 |
| GAGTGGGA | -0.0159 ± 0.0035 |
| ACACGCTG | 0.0854 ± 0.074 |
| TGTACGAA | 0.0875 ± 0.095 |
| AACATGCG | 0.221 ± 0.0062 |
| AATACCAC | 0.232 ± 0.0071 |
| AATGTAAA | 0.278 ± 0.0039 |
| CCTCGACC | -0.128 ± 0.09 |
| AACCCGCT | 0.00053 ± 0.075 |
| CGCGTGAG | 0.0752 ± 0.04 |
| CTTTATAA | 0.127 ± 0.026 |
| CATCGTGG | -0.0807 ± 0.055 |
| CTGAAGGA | -0.0478 ± 0.038 |
| TGCATTAA | 0.26 ± 0.051 |
| CATTCTAC | 0.0976 ± 0.045 |
| GAATGTTA | 0.158 ± 0.079 |
| CCGTTAGC | -0.112 ± 0.12 |
| ATCAGACG | -0.142 ± 0.13 |
| ACCGAAGC | -0.0719 ± 0.043 |
| AACCACAC | 0.173 ± 0.0082 |
| ACAATCTG | 0.065 ± 0.027 |

| Sequence | PBM 8-mer E-score |
| --- | --- |
| AACACATA | 0.263 ± 0.084 |
| ACGTGCTA | 0.311 ± 0.019 |
| ACAGTATG | 0.135 ± 0.041 |
| ACCGCACC | -0.0552 ± 0.13 |
| GTTTCCTA | 0.257 ± 0.11 |
| GTATGTTA | 0.164 ± 0.091 |
| CATTAGAA | 0.0359 ± 0.086 |
| AAGCAGGC | -0.0736 ± 0.011 |
| GATCTTAA | 0.0118 ± 0.0058 |
| ATGCATGA | 0.244 ± 0.02 |
| AATGAATC | -0.141 ± 0.014 |
| ACAAGTGA | 0.0895 ± 0.13 |
| AACATAGT | 0.0321 ± 0.091 |
| TGTAGAAA | 0.284 ± 0.026 |
| TATATACA | 0.0403 ± 0.021 |
| AACCTCGG | -0.285 ± 0.089 |
| AAGTGGGA | 0.212 ± 0.0035 |
| AATTATAC | 0.1451 ± 0.00023 |
| ATTAATTC | 0.159 ± 0.18 |
| CATGTGAG | 0.226 ± 0.08 |
| ACTGATCG | -0.106 ± 0.045 |
| AAGTGCAT | 0.115 ± 0.097 |
| GCATGTGA | 0.314 ± 0.013 |
| ACTGCATG | 0.0467 ± 0.031 |
| ATATTATA | 0.309 ± 0.018 |

| Sequence | PBM 8-mer E-score |
| --- | --- |
| ATGCAACC | 0.244 ± 0.066 |
| CCTAATTA | 0.138 ± 0.094 |
| CATCTCAA | 0.104 ± 0.017 |
| AAGGGCGT | -0.0104 ± 0.031 |
| AACATGGA | 0.106 ± 0.052 |
| AACGCGGA | -0.0101 ± 0.013 |
| ATATGGTC | 0.164 ± 0.09 |
| ATGTTTAC | 0.243 ± 0.0084 |
| CTGTAATA | 0.0153 ± 0.064 |
| TTACATAA | 0.136 ± 0.048 |
| CCATAGAA | 0.0354 ± 0.028 |
| TGCTGTAA | 0.00145 ± 0.0042 |
| ACGTGCAC | 0.391 ± 0.021 |
| CAAAAGGC | -0.00832 ± 0.029 |
| AATCATGA | 0.134 ± 0.038 |
| CCATGCAC | 0.0862 ± 0.038 |
| AAGCGTTG | -0.0943 ± 0.073 |
| GAAGAACA | 0.209 ± 0.057 |
| CCGTGTCC | -0.00903 ± 0.072 |
| CCCATCGA | -0.073 ± 0.074 |
| CCGTGGTC | -0.211 ± 0.023 |
| GAAATCCA | -0.0865 ± 0.057 |
| AGGTGTCC | -0.128 ± 0.054 |
| CTATATAA | 0.0196 ± 0.063 |
| TGTCTAAA | 0.127 ± 0.015 |

| Sequence | PBM 8-mer E-score |
| --- | --- |
| ACAAGCAA | 0.239 ± 0.01 |
| ATAACACC | 0.106 ± 0.076 |
| CAATGTGA | 0.179 ± 0.0028 |
| CCTAACAA | 0.11 ± 0.026 |
| ATGCTTTA | 0.277 ± 0.0049 |
| CCACGAGG | 0.365 ± 0.052 |
| GACGTGCA | 0.132 ± 0.021 |
| AAGGCCCA | -0.0696 ± 0.03 |
| ATAACTAT | 0.143 ± 0.042 |
| TCAGTACA | -0.0447 ± 0.075 |
| AAGTGTAT | 0.149 ± 0.018 |
| AATGTGTG | 0.267 ± 0.05 |
| ATGTGGAG | 0.1647 ± 0.0014 |
| CATGTTTC | 0.192 ± 0.017 |
| GATTATTA | 0.146 ± 0.14 |
| GCAGAAAC | 0.0456 ± 0.087 |
| ACAATACT | 0.117 ± 0.14 |
| CATGGTCG | 0.219 ± 0.039 |
| TCGGCACA | -0.0668 ± 0.093 |
| CTATGGTC | -0.0873 ± 0.11 |
| GCACGTGA | 0.4391 ± 0.0016 |
| AGCAATGC | 0.12 ± 0.09 |
| CTTAAATA | 0.139 ± 0.023 |
| AATGCACG | 0.245 ± 0.045 |
| CTACTAAC | 0.279 ± 0.095 |

| Sequence | PBM 8-mer E-score |
| --- | --- |
| AGCATGCC | 0.12 ± 0.022 |
| ACTGCAGT | -0.0688 ± 0.15 |
| TATGACGA | 0.0259 ± 0.072 |
| ATCAATTC | 0.0046 ± 0.15 |
| GTGATTAA | 0.296 ± 0.066 |
| TAATCACA | 0.201 ± 0.049 |
| GTTTTAAA | 0.0916 ± 0.047 |
| CTGCCAAG | -0.0342 ± 0.067 |
| ATGTTTAA | 0.22 ± 0.078 |
| AATTTATG | 0.237 ± 0.005 |
| GCACATGA | 0.175 ± 0.065 |
| GCAATGGC | 0.0112 ± 0.019 |
| CGCACAGC | -0.171 ± 0.087 |
| AAGATAAG | 0.152 ± 0.024 |
| AACCACAT | 0.282 ± 0.045 |
| ACGCGCCA | 0.0474 ± 0.11 |
| AACGTGCG | 0.188 ± 0.037 |
| TAAAAACA | 0.25 ± 0.0036 |
| ACGTGGGG | 0.164 ± 0.08 |
| ATAGGCTA | 0.00221 ± 0.094 |
| GCGTGCAC | 0.215 ± 0.033 |
| TACATGCA | 0.196 ± 0.084 |
| ACGCTACA | 0.275 ± 0.013 |
| CGTGGAAC | -0.0332 ± 0.0099 |
| GTGAGTCA | -0.117 ± 0.064 |

| Sequence | PBM 8-mer E-score |
| --- | --- |
| GCTTTTCA | 0.0385 ± 0.086 |
| CAGCATGG | 0.331 ± 0.028 |
| AATGGTTA | 0.147 ± 0.038 |
| GAAACAAA | 0.238 ± 0.025 |
| AAAAATAG | 0.102 ± 0.059 |
| CATGTGAA | 0.249 ± 0.059 |
| AGGACGAT | 0.0538 ± 0.14 |
| CGTACACC | 0.0276 ± 0.012 |
| ACGTTCGA | -0.101 ± 0.043 |
| ACGTTTAG | 0.0123 ± 0.031 |
| CAAGCTCA | -0.35 ± 0.017 |
| AGTAGAAA | 0.184 ± 0.098 |
| AACGTGGA | 0.153 ± 0.036 |
| CATTAATA | 0.119 ± 0.11 |
| GCGTGGTA | 0.215 ± 0.12 |
| TGGGACAA | 0.233 ± 0.12 |
| CCATGTTC | -0.00628 ± 0.14 |
| TTAGAGAA | -0.00786 ± 0.18 |
| ACCCACGT | 0.359 ± 0.02 |
| GAACATAA | 0.16 ± 0.059 |
| ATTGCCTC | 0.0622 ± 0.064 |
| GCACGGAA | -0.00447 ± 0.026 |
